Read-out in assay [1]: Urokinase-type plasminogen activator receptor (uPAR), PLAUR (gene 5329)
Description: BSK_4H_uPAR: BioMAP Diversity Plus: 4H Assay for Urokinase-type plasminogen activator receptor (uPAR) Biomarker Activity (AID 2283030). Conditions: primary human endothelial cells (HUVEC); actives raise or lower the signal. The essentials: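 Primary human umbilical vein endothelial cells were exposed to chemical for 24 h before cell-surface uPAR was quantified by ELISA. Activity was fitted bidirectionally against the DMSO negative control baseline.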

Read-out in assay [2]: Vascular endothelial growth factor receptor 2 (Homo sapiens) (UniProt P35968)
Description: BSK_4H_VEGFRII: BioMAP Diversity Plus: 4H Assay for Vascular endothelial growth factor receptor 2 (VEGFR2) Biomarker Activity (AID 2283031). Conditions: primary human endothelial cells (HUVEC); actives raise or lower the signal. An outline of the steps: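 Primary human umbilical vein endothelial cells in the BioMAP 4H system were dosed with test chemical, and 24 h later VEGFRII was measured by ELISA. Activity was fitted bidirectionally against DMSO as negative control and baseline.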

Read-out in assay [3]: Human Leukocyte Antigen - DR isotype (HLADR), HLA-DRA (gene 3122)
The experiment in a line: BSK_BE3C_HLADR: BioMAP Diversity Plus: BE3C Assay for Human Leukocyte Antigen - DR isotype (HLADR) Biomarker Activity (AID 2283032). Conditions: primary human bronchial epithelial cells; actives raise or lower the signal. An outline of the steps:
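Chemicals are dosed onto BE3C bronchial epithelial cultures of human origin and left 24 h. HLA-DR is then measured by ELISA, and the endpoint is fitted in both directions using DMSO as the activity baseline.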

Read-out in assay [4]: Vascular cell adhesion molecule 1 (VCAM1), VCAM1 (gene 7412)
Description: BSK_4H_VCAM1: BioMAP Diversity Plus: 4H Assay for Vascular cell adhesion molecule 1 (VCAM1) Biomarker Activity (AID 2283033).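 Further: cell-surface VCAM-1 protein measured by ELISA.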 Conditions: primary human endothelial cells (HUVEC); actives raise or lower the signal. The essentials:
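Chemicals are added to primary human umbilical vein endothelial cells. After 24 h, VCAM-1 levels are measured by ELISA. Values come from bidirectional fitting referenced to DMSO.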

Read-out in assay [5]: Interferon-gamma inducible Protein 10 (IP10), CXCL10 (gene 3627)
Description: BSK_BE3C_IP10: BioMAP Diversity Plus: BE3C Assay for Interferon-gamma inducible Protein 10 (IP10) Biomarker Activity (AID 2283034). Conditions: primary human bronchial epithelial cells; actives raise or lower the signal. An outline of the steps: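 IP-10 quantified by ELISA serves as the endpoint. Cells: primary human bronchial epithelium, read 24 h after compound addition. Activity is derived by bidirectional fitting with DMSO as negative control.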

Read-out in assay [6]: Plasminogen activator inhibitor-1 (PAI1), SERPINE1 (gene 5054)
The experiment in a line: BSK_BE3C_PAI1: BioMAP Diversity Plus: BE3C Assay for Plasminogen activator inhibitor-1 (PAI1) Biomarker Activity (AID 2283037). Conditions: primary human bronchial epithelial cells; actives raise or lower the signal. An outline of the steps:
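Values derive from bidirectional fitting against DMSO baseline of PAI-1 levels, measured by ELISA in human bronchial epithelial cells 24 h after compound addition.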

Read-out in assay [7]: urokinase plasminogen activator (uPA), PLAU (gene 5328)
Description: BSK_BE3C_uPA: BioMAP Diversity Plus: BE3C Assay for urokinase plasminogen activator (uPA) Biomarker Activity (AID 2283038).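 Further: uPA protein level quantified by ELISA in cell cultures; uPA read one day after compound addition.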 Conditions: primary human bronchial epithelial cells; actives raise or lower the signal. The essentials: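 Human primary bronchial epithelial cells were exposed to chemical for 24 h, then uPA levels were measured by ELISA. Responses were fitted bidirectionally against DMSO as negative control and baseline. Parallel SRB staining of total protein gauged overt cytotoxicity.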

Read-out in assay [8]: Interleukin-6 (IL6), IL6 (gene 3569)
Description: BSK_CASM3C_IL6: BioMAP Diversity Plus: CASM3C Assay for Interleukin-6 (IL6) Biomarker Activity for (AID 2283040). Conditions: primary human coronary artery smooth muscle cells; actives raise or lower the signal.

Read-out in assay [9]: Tissue plasminogen activator (tPA), PLAT (gene 5327)
The experiment in a line: BSK_BE3C_tPA: BioMAP Diversity Plus: BE3C Assay for Tissue plasminogen activator (tPA) Biomarker Activity (AID 2283041).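 On outcome: tPA level quantified by ELISA one day after compound addition.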 Conditions: primary human bronchial epithelial cells; actives raise or lower the signal. An outline of the steps: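 Gain- or loss-of-signal in tPA, measured by ELISA, derived by bidirectional fitting against DMSO. Cells: human primary bronchial epithelial; read at 24 h after chemical dosing.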

Read-out in assay [10]: Interleukin-8 (IL8), CXCL8 (gene 3576)
Description: BSK_CASM3C_IL8: BioMAP Diversity Plus: CASM3C Assay for Interleukin-8 (IL8) Biomarker Activity (AID 2283042).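 Further: IL-8 protein level quantified by ELISA.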 Conditions: primary human coronary artery smooth muscle cells; actives raise or lower the signal.

Read-out in assay [11]: Human Leukocyte Antigen - DR isotype (HLADR), HLA-DRA (gene 3122)
The experiment in a line: BSK_CASM3C_HLADR: BioMAP Diversity Plus: CASM3C Assay for Human Leukocyte Antigen - DR isotype (HLADR) Biomarker Activity (AID 2283043).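 Further: cell-surface HLA-DR protein level quantified by ELISA.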 Conditions: primary human coronary artery smooth muscle cells; actives raise or lower the signal.

Read-out in assay [12]: Monocyte Chemoattractant Protein-1 (MCP1), CCL2 (gene 6347)
The experiment in a line: BSK_CASM3C_MCP1: BioMAP Diversity Plus: CASM3C Assay for Monocyte Chemoattractant Protein-1 (MCP1) Biomarker Activity (AID 2283046).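 Further: MCP-1 level quantified by ELISA 24 h after dosing.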 Conditions: primary human coronary artery smooth muscle cells; actives raise or lower the signal.

Assay [13] in a line: BSK_CASM3C_Proliferation: Cell Proliferation Assessment in the BioMAP Diversity Plus: CASM3C Assay (AID 2283047).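 Further: sulforhodamine B total protein stain as relative cell number at 560 nm; sub-confluent cells exposed 48 h before staining; fitted both ways against DMSO so gain or loss of cell number.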 Conditions: primary human coronary artery smooth muscle cells.
Read-out in assay [14]: Monokine induced gamma interferon (MIG), CXCL9 (gene 4283)
Description: BSK_CASM3C_MIG: BioMAP Diversity Plus: CASM3C Assay for Monokine induced gamma interferon (MIG) Biomarker Activity (AID 2283048). Conditions: primary human coronary artery smooth muscle cells; actives raise or lower the signal.

Read-out in assay [15]: Thrombomodulin, THBD (gene 7056)
The experiment in a line: BSK_CASM3C_Thrombomodulin: BioMAP Diversity Plus: CASM3C Assay for Thrombomodulin Biomarker Activity (AID 2283051).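 Further: thrombomodulin protein level measured by ELISA 24 h after dosing.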 Conditions: primary human coronary artery smooth muscle cells; actives raise or lower the signal.

Read-out in assay [16]: Tissue Factor, F3 (gene 2152)
Description: BSK_CASM3C_TissueFactor: BioMAP Diversity Plus: CASM3C Assay for Tissue Factor Biomarker Activity (AID 2283052).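 Further: cell surface tissue factor protein level read by ELISA.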 Conditions: primary human coronary artery smooth muscle cells; actives raise or lower the signal.

Read-out in assay [17]: Urokinase-type plasminogen activator receptor (uPAR), PLAUR (gene 5329)
Description: BSK_CASM3C_uPAR: BioMAP Diversity Plus: CASM3C Assay for Urokinase-type plasminogen activator receptor (uPAR) Biomarker Activity (AID 2283054).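 Further: cell-surface uPAR protein level quantified by ELISA.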 Conditions: primary human coronary artery smooth muscle cells; actives raise or lower the signal.

Read-out in assay [18]: Collagen III, COL3A1 (gene 1281)
Description: BSK_hDFCGF_CollagenIII: BioMAP Diversity Plus: hDFCGF Assay for Collagen III Biomarker Activity (AID 2283056). Conditions: primary human foreskin fibroblasts; actives raise or lower the signal. The essentials:
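Human foreskin primary fibroblasts were exposed to test chemicals for 24 h, after which collagen III was quantified by ELISA. Activity was fitted bidirectionally against DMSO as negative control and baseline.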

Read-out in assay [19]: Epidermal growth factor receptor (EGFR), EGFR (gene 1956)
Description: BSK_hDFCGF_EGFR: BioMAP Diversity Plus: hDFCGF Assay for Epidermal growth factor receptor (EGFR) Biomarker Activity (AID 2283057). Conditions: primary human foreskin fibroblasts; actives raise or lower the signal. An outline of the steps:
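Dosing human primary skin fibroblasts, then measuring surface EGFR by ELISA at 24 h, gives the endpoint; gains and losses relative to DMSO were fitted in both directions.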

Read-out in assay [20]: Interleukin-8 (IL8), CXCL8 (gene 3576)
The experiment in a line: BSK_hDFCGF_IL8: BioMAP Diversity Plus: hDFCGF Assay for Interleukin-8 (IL8) Biomarker Activity (AID 2283058). Conditions: primary human foreskin fibroblasts; actives raise or lower the signal. The essentials: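 hDFCGF human dermal fibroblasts; 24 h chemical exposure; IL-8 by ELISA; bidirectional curve fit vs DMSO baseline; gain or loss of signal scored.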

Each structure is given as a SMILES string. Several values for one entry are separate records, joined by “and”; a condition that tells them apart may be missing. Equal entries are not always repeated. Activity calls are given as the source filed them. How the source made its calls: active means hit-call score of the fitted dose curve at least 0.9, where 1 is the maximum; inactive means score below 0.9.

As to `Sc1nc2ccccc2s1`, the outcome in assay [1], in assay [2], in [3], in [4], in assay [5] and in assay [6] was inactive. In addition, the result in assay [7], in [8], in assay [9], in assay [10], in assay [11] and in [12] was inactive. For the same molecule, the result in [13], in assay [14], in assay [15], in assay [17], in [18] and in assay [19] was inactive. Moreover, the result in assay [20] was inactive. Besides, the AC50 (in general, the midpoint of the concentration-response curve, whichever way the signal moves) in [16] was 0.016 µM (active).
`CCCCCCC(O)CCCCCCCCCCC(=O)OC` (stereo not given): the result in assay [1], in assay [2], in assay [3], in [4], in assay [6] and in [7] was inactive. Also, the result in assay [8], in [9], in assay [10], in [11], in assay [12] and in assay [13] was inactive. Also, the outcome in [14], in [15], in [16], in assay [17], in [18] and in assay [19] was inactive. Besides, the outcome in assay [20] was inactive. For the same molecule, the AC50 in assay [5] was 9.22 µM (active).
Consider `CCC(C)=NO`, for which the result in assay [1], in assay [2], in assay [3], in assay [4], in [5] and in assay [6] was inactive. Further, the outcome in [7], in assay [8], in assay [9], in assay [10], in [11] and in [12] was inactive. The result in assay [13], in [14], in [15], in [16], in assay [17] and in assay [18] was inactive. Moreover, the outcome in assay [19] and in [20] was inactive.
As to `CN(C)Cc1cc(C(C)(C)C)c(O)c(C(C)(C)C)c1`, the result in [1], in assay [2], in [3], in [4], in assay [5] and in assay [6] was inactive. The result in assay [7], in assay [8], in assay [9], in [10], in [11] and in assay [12] was inactive. Also, the result in assay [13], in [14], in assay [15], in assay [16], in assay [17] and in assay [19] was inactive. The outcome in assay [20] was inactive. The AC50 in assay [18] was 26.9 µM (active) and 20 µM (active).
Turning to `O=C(C(=O)c1ccccc1)c1ccccc1`, the outcome in assay [1], in assay [2], in [3], in assay [4], in assay [5] and in assay [6] was inactive. In addition, the outcome in assay [7], in assay [8], in assay [9], in assay [10], in assay [11] and in [12] was inactive. The outcome in assay [13], in [14], in assay [15], in assay [16], in assay [17] and in [18] was inactive. Moreover, the outcome in [19] and in [20] was inactive.
Turning to `CCCCCCCCCC/C=C/C1CC(=O)OC1=O` (stereo not given), the result in assay [1], in assay [2], in assay [4], in assay [7], in assay [8] and in [10] was inactive. For the same molecule, the outcome in assay [11], in assay [12], in [13], in assay [14], in assay [15] and in [16] was inactive. The result in [17], in [18], in assay [19] and in assay [20] was inactive. Further, the half-maximal activity concentration (AC50) in [3] is 20 µM (active); in [5] it was 18.4 µM (active); in [6], 20 µM (active); in assay [9], 14.5 µM (active).
In the case of `Oc1cccc2ccccc12`, the result in assay [1], in assay [2], in [3], in assay [4], in assay [5] and in assay [6] was inactive. Moreover, the outcome in [7], in assay [8], in assay [9], in assay [10], in assay [11] and in [12] was inactive. Moreover, the result in assay [13], in assay [14], in [16], in assay [17], in assay [18] and in assay [19] was inactive. Also, in assay [20], the result was inactive. The AC50 in [15] was 5.22 µM (active).
`CC[N+](CC)(CC(=O)Nc1c(C)cccc1C)Cc1ccccc1`: the outcome in assay [1], in assay [2], in assay [3], in assay [4], in assay [5] and in [6] was inactive. The result in [7], in assay [8], in assay [9], in assay [10], in [11] and in assay [12] was inactive. Also, the result in assay [13], in assay [14], in [15], in [16], in assay [17] and in assay [18] was inactive. In addition, the result in assay [19] and in assay [20] was inactive.
For the molecule `CC[N+](CC)(CC(=O)Nc1c(C)cccc1C)Cc1ccccc1` (tested in a mixture with another compound), the outcome in [1], in assay [2], in assay [3], in [4], in assay [5] and in [6] was inactive. Besides, the result in assay [7], in assay [8], in assay [9], in assay [10], in assay [11] and in [12] was inactive. The outcome in [13], in [14], in assay [15], in assay [16], in assay [17] and in assay [18] was inactive. Moreover, the result in assay [19] and in [20] was inactive.
